Data as given in PubChem BioAssay AID1159580 (chemical genetic matrix, 2015).
Where “and” joins values, the source holds several entries; their conditions need not be identical. Equal entries are not always repeated. Out of some 5,500 compounds screened, about 2,000 (36%) were called active. Another 18% or so got no clear call; they are omitted. Rule as the data show it: active = normalized growth mostly below about 0.91 (no sharp cut-off); inconclusive = no clear call, values can overlap the other calls; inactive = mostly above about 0.92. The list shows a part of the results.

Assay: chemical genetic growth profiling, strain panel (AID 1159580);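 also: tested at 20 µM; growth read once vehicle control cultures reached saturation at 30 °C; 1 = growth at the plate median or of vehicle wells; lower values mean less growth of the strain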
Settings: S. cerevisiae deletion strains, growth OD

Measured: normalized growth

Cn1c(=O)c2[nH]cnc2n(C)c1=O
inactive: locus YAL013W, strain DEP1, stronger effect = lower value 0.996 | locus YAL021C, strain ccr4, stronger effect = lower value 1.03 | locus YAL026C, strain drs2, stronger effect = lower value 1.03 | locus YAL030W, strain snc1, stronger effect = lower value 1.02 | locus YAL040C, strain CLN3, stronger effect = lower value 0.999 | locus YBL061C, strain skt5, stronger effect = lower value 1.02 | locus YBR009C, strain hhf1, stronger effect = lower value 1 | locus YBR021W, strain FUR4, stronger effect = lower value 0.968 | locus YBR023C, strain chs3, stronger effect = lower value 1.04 | locus YBR171W, strain sec66, stronger effect = lower value 1.04 | locus YBR229C, strain ROT2, stronger effect = lower value 0.983 | locus YBR231C, strain swc5, stronger effect = lower value 1.02 | locus YBR279W, strain paf1, stronger effect = lower value 1.02 | locus YCL011C, strain gbp2, stronger effect = lower value 1.02 | locus YCL016C, strain dcc1, stronger effect = lower value 1.04 | locus YCL029C, strain bik1, stronger effect = lower value 0.966 | locus YCL061C, strain MRC1 (second series), stronger effect = lower value 1 | locus YCL069W, strain vba3, stronger effect = lower value 1 | locus YCR088W, strain abp1, stronger effect = lower value 1.02 | locus YDL005C, strain med2, stronger effect = lower value 1.02 | locus YDL035C, strain GPR1, stronger effect = lower value 0.996 | locus YDL040C, strain nat1, stronger effect = lower value 1.02 | locus YDL074C, strain BRE1, stronger effect = lower value 1.02 | locus YDL101C, strain DUN1, stronger effect = lower value 0.985 | locus YDL134C, strain PPH21, stronger effect = lower value 0.985 | locus YDL185W, strain tfp1, stronger effect = lower value 0.979 | locus YDL192W, strain arf1, stronger effect = lower value 0.964 | locus YDR001C, strain nth1, stronger effect = lower value 1.01 | locus YDR069C, strain doa4, stronger effect = lower value 1.02 | locus YDR101C, strain arx1, stronger effect = lower value 0.975 | locus YDR137W, strain rgp1, stronger effect = lower value 1.04 | locus YDR150W, strain NUM1, stronger effect = lower value 0.99 | locus YDR159W, strain sac3, stronger effect = lower value 0.982 | locus YDR162C, strain NBP2, stronger effect = lower value 1.01 | locus YDR195W, strain ref2 1.01 | locus YDR297W, strain sur2, stronger effect = lower value 1.03 | locus YDR318W, strain mcm21, stronger effect = lower value 0.976 | locus YDR334W, strain swr1, stronger effect = lower value 1.02 | locus YDR335W, strain msn5, stronger effect = lower value 1.04 | locus YDR388W, stronger effect = lower value 0.975 | locus YDR392W, strain spt3, stronger effect = lower value 1.05 | locus YDR502C, strain sam2, stronger effect = lower value 1 | locus YEL003W, strain gim4, stronger effect = lower value 0.997 | locus YEL037C, strain rad23, stronger effect = lower value 1.02 | locus YEL061C, strain CIN8 (second series), stronger effect = lower value 1.02 | locus YEL061C, strain CIN8, stronger effect = lower value 0.989 | locus YER002W, strain NOP16, stronger effect = lower value 0.993 | locus YER015W, strain faa2, stronger effect = lower value 1.02 | locus YER016W, strain bim1, stronger effect = lower value 1.02 | locus YER110C, stronger effect = lower value 0.978 | locus YER111C, strain swi4, stronger effect = lower value 1 | locus YER155C, strain BEM2 (second series), stronger effect = lower value 1.02 | locus YER155C, strain BEM2, stronger effect = lower value 0.992 | locus YER167W, strain BCK2, stronger effect = lower value 0.988 | locus YFR010W, strain ubp6, stronger effect = lower value 0.99 | locus YGL078C, strain dbp3, stronger effect = lower value 0.987 | locus YGL086W, strain mad1, stronger effect = lower value 0.989 | locus YGL167C, strain pmr1, stronger effect = lower value 1.02 | locus YGL173C, strain kem1, stronger effect = lower value 1.02 | locus YGL227W, strain vid30, stronger effect = lower value 1.01 | locus YGL240W, strain doc1, stronger effect = lower value 1.02 | locus YGL248W, strain PDE1, stronger effect = lower value 0.99 | locus YGL253W, strain hxk2, stronger effect = lower value 1.03 | locus YGR078C, strain PAC10, stronger effect = lower value 0.992 | locus YGR135W, strain pre9, stronger effect = lower value 0.976 | locus YGR229C, strain SMI1, stronger effect = lower value 1.03 | locus YGR252W, strain gcn5, stronger effect = lower value 1.05 | locus YHR013C, strain ard1, stronger effect = lower value 1.05 | locus YHR027C, strain rpn1, stronger effect = lower value 1.02 | locus YHR030C, strain SLT2, stronger effect = lower value 0.984 and 0.992 | locus YHR079C, strain IRE1 (second series), stronger effect = lower value 0.965 | locus YHR079C, strain IRE1, stronger effect = lower value 0.988 | locus YHR094C, strain hxt1, stronger effect = lower value 0.985 | locus YHR129C, strain ARP1, stronger effect = lower value 0.995 | locus YHR142W, strain chs7, stronger effect = lower value 1.05 | locus YHR200W, strain rpn10, stronger effect = lower value 0.979 | locus YIL066C, strain RNR3, stronger effect = lower value 0.989 | locus YIL073C, strain SPO22, stronger effect = lower value 0.94 | locus YIL125W, strain kgd1, stronger effect = lower value 0.983 | locus YIR030C, strain dcg1, stronger effect = lower value 0.97 | locus YJL092W, strain hpr5, stronger effect = lower value 1.01 | locus YJL095W, strain BCK1 (second series), stronger effect = lower value 1.03 | locus YJL095W, strain BCK1, stronger effect = lower value 1.01 and 0.99 | locus YJL115W, strain asf1, stronger effect = lower value 1.03 | locus YJL129C, strain trk1, stronger effect = lower value 1.04 | locus YJL134W, strain LCB3, stronger effect = lower value 0.989 | locus YJL154C, strain vps35, stronger effect = lower value 1.01 | locus YJL164C, strain tpk1, stronger effect = lower value 1.01 | locus YJL166W, strain qcr8, stronger effect = lower value 1.02 | locus YJL168C, strain set2, stronger effect = lower value 0.978 | locus YJL187C, strain SWE1 (second series), stronger effect = lower value 0.984 | locus YJL187C, strain SWE1, stronger effect = lower value 1 | locus YJR043C, strain POL32, stronger effect = lower value 0.997
